We go through nine molecules from PubChem BioAssay.

Inconclusive results are not listed. Active and inactive are the calls of the source.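 How the source made its calls, unless noted: active means growth inhibition above 25% in both replicates, a cutoff set 3 SD above the mean; inconclusive means above 25% in only one replicate; inactive means the rest.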

A short description of assay [1]: Her2 expression decrease, cell viability multiplex – SKBR3 breast tumor cells, AlphaScreen, ATP viability, primary screen (AID 461;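 active means Her2 level under about 52% in both replicate screens, with viability over 70% of control, limit read from the data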;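 on Her2 level: lower value means less Her2 protein in the cells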;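 on viability: percent of carrier control wells set as 100% viability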). The following applies: SKBR3 Her2 protein level, 18-24 h, measured here: SKBR3 viability, ATP luminescence, at 10 µM. In general terms: Alpha assays give light when donor and acceptor beads are brought close together.
Assay [2] has as its target Receptor tyrosine-protein kinase erbB-2 (Homo sapiens) (UniProt P04626). The description is as above. The following applies: 18-24 h, at 10 µM, stronger effect = lower value.
Assay [3] in a line: reduced viability of SK-BR-3 breast cancer cells – cell-based, 24 h, human, pilot screen (AID 572;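 active means viability at or below 10% of carrier control in both of two separate runs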;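 further: compound exposure lasted between 18 and 24 h rather than exactly 24 h; 100% = carrier-treated control wells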). The following applies: SK-BR-3 viability, CellTiter-Glo luminescence, at 10 µM, stronger effect = lower value.
The nature of assay [4]: HUVEC growth inhibition – cell-based, human, primary screen (AID 575;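 active means viability at or below 30% in both replicate assays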;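 further: 100% = median of untreated cell wells with 0.1% DMSO on each plate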). The settings on record: HUVEC proliferation, CellTiter-Glo luminescence, 72 h; at 10 µM; stronger effect = lower value.
Assay [5] is described as follows: H69AR cell proliferation blockers – human, duplicate replicates, primary screen (AID 580;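 active means viability at or under a set limit in both replicates, limit being median viability minus 3 SD, cut at about 48% in these data, passing the limit was not always enough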;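 further: 100% = mean luminescence of untreated wells and 0% = no signal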). The settings on record: H69AR lung tumor cells viability, ATP luminescence, 72 h; at 10 µM; stronger effect = lower value.
Assay [6] is described as follows: MRP1 drug-resistance reversers in H69AR cells – cell-based, doxorubicin co-treatment, pilot screen (AID 601;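 active means viability loss from added drug above about 55%, and viability with drug at most 40%, in both replicates, limit read from the data, passing the limit was not always enough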). The following applies: CellTiter-Glo, 72 h, at 10 µM; for differential viability (reversal): stronger effect = higher value.
A short description of assay [7]: yeast transport mutant growth inhibition pilot in 384-well plates, post-Golgi transport modulator project (AID 636; in the data active means inhibition above about 31%). The settings on record: absorbance 615 nm, about 18 h, stronger effect = higher value.
Assay [8] can be described thus: growth suppression of yeast trafficking mutant, preliminary HTS, modulators of trafficking downstream of Golgi apparatus project, 1536-format plate, OD 615 nm (AID 637; in the data active means inhibition above about 30%). The settings on record: yeast transport mutant growth, absorbance 615 nm, 18 h; stronger effect = higher value.
Assay [9] in a line: S. cerevisiae growth inhibition in permissive medium (OD615), pilot counter-assay for S. cerevisiae lifespan shortening project, permissive growth control (AID 705). The settings on record: OD615, 24 h, at 10 µM, stronger effect = higher value.
The nature of assay [10]: S. cerevisiae growth inhibition in restrictive medium, OD615, pilot screen, restrictive growth control, yeast lifespan reduction project (AID 706;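 active means growth inhibition above a set limit, 3 SD over mean compound inhibition, in both replicates, cut at about 43% in these data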;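 further: modified DeaD lifespan yeast strain shifted to restrictive glucose medium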). The following applies: OD615, 48 h, at 10 µM, stronger effect = higher value.
The nature of assay [11]: doxorubicin toxicity protection in MRP-1 cells – H69AR cells, CellTiter-Glo, duplicate, MRP-1 activator project, pilot screen (AID 807;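 active means viability increase at or above a cutoff of the median across tested compounds plus 3 SD, cut at about 8.5% in these data, passing the limit was not always enough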;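 further: compound pretreatment 18-22 h then 72 h combined with doxorubicin; 0% = doxorubicin alone and 100% = vehicle without doxorubicin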). The following applies: H69AR viability with doxorubicin, CellTiter-Glo luminescence; at 10 µM; stronger effect = higher value. In general terms: ATP-based viability assays read luminescence as a measure of living cells.
Assay [12] in a line: viability of HCT116 without oncogenic beta-catenin – human colon tumor cells, pilot screen (AID 823;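 active means cell viability at or below a set limit in both duplicate runs, the limit being the all-compound median minus 4 SD, cut at about 23% in these data, passing the limit was not always enough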;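 further: 0% = wells killed by 20 µM Hyamine and 100% = untreated DMSO cell wells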). The settings on record: HCT116 beta-catenin knockout viability, CellTiter-Glo, 60 h; at 10 µM; stronger effect = lower value.
Assay [13] can be described thus: viability of PTEN-null HCT116 cells – cell-based, HCT116 clonal line, CellTiter-Glo, pilot screen (AID 824;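 active means viability at or below 27.92% in each of two runs, the all-compound median minus 4 SD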;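 further: 0% = 20 µM Hyamine control and 100% = vehicle cell control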). The settings on record: HCT116 PTEN-deleted viability, 60 h, at 10 µM, stronger effect = lower value.
Assay [14] in a line: RAM pathway blockade in budding yeast – dse1pr::URA3 reporter, 5-FOA selection, pilot screen (AID 869;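 active means inhibition over a set limit, the all-compound mean plus 3 SD, in both replicate runs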;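 further: 0% = DMSO wells with no growth and 100% = 10 µM 1-NA-PP1 with full growth; RAM network block rescues cells from 5-FOA so hits raise OD615 growth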). The settings on record: S. cerevisiae dse1pr::URA3 5-FOA growth, OD615, 2 d; at 10 µM; stronger effect = higher value; strain carries analog-sensitive mutant Cbk1 kinase.
The nature of assay [15]: RAM signaling pathway blockade in yeast – S. cerevisiae, Pdr1DBD-CYC8 efflux-inhibited sensitized strain, primary screen (AID 1298;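 active means RAM network inhibition above 8.4% in each of two replicates, 3 SD over the compound average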;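 further: 0% = DMSO untreated cells without growth and 100% = 10 µM 1-NA-PP1 full growth; higher means more yeast growth rescued from 5-FOA killing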). The settings on record: S. cerevisiae cbk1-as DSE1-URA3 strain, 5-FOA growth OD615, 2 d; at 50 µM; stronger effect = higher value.
Setting [16] is: H69AR cells + 2 uM doxorubicin, measured here: viability with 2 uM doxorubicin, stronger effect = lower value.
Where [17] appears, read: H69AR cells, compound alone cytotoxicity.

Sequence of Receptor tyrosine-protein kinase erbB-2 (Homo sapiens) (P04626 whole entry, looked up): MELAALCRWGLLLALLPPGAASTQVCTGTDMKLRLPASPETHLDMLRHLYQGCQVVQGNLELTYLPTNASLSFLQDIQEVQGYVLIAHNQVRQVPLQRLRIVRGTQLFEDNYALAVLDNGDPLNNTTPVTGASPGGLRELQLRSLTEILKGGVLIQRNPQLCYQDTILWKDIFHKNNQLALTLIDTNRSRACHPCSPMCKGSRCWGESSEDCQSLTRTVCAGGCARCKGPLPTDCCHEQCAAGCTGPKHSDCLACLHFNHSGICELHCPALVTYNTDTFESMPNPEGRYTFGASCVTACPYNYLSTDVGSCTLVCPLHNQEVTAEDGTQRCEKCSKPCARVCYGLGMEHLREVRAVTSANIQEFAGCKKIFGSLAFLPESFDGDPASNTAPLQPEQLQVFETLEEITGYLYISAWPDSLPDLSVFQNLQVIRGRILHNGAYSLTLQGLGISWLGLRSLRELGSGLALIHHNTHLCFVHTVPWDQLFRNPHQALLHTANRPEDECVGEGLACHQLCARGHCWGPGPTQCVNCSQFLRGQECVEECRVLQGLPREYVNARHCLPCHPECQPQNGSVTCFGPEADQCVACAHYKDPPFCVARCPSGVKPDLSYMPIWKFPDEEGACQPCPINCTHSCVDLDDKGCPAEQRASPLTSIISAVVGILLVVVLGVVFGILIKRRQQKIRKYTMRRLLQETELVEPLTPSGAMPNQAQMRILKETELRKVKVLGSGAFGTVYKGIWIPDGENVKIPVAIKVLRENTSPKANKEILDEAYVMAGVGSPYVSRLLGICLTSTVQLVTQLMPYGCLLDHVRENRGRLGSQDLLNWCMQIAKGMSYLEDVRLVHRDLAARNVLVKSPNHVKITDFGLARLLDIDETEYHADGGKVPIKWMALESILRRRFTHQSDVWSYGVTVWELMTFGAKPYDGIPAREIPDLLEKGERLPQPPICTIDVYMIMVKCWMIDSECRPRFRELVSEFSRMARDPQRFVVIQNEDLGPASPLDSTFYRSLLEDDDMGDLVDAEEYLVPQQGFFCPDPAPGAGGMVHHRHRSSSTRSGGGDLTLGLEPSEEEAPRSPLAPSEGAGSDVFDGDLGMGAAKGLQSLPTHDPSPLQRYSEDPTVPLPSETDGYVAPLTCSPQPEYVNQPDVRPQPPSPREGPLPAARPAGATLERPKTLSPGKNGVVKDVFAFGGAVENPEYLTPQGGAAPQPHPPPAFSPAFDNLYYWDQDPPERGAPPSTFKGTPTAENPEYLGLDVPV

In general, viability refers to a read-out of living cells in per cent, often relative to untreated cells. Usually inhibition stands for the relative decrease from the control value, in per cent. For the molecule `CCCCOC(=O)Cn1c(=O)oc2ccc(C)cc21`, the viability in [1] is 102%; in assay [3], 102% (inactive); in [4] it was 86% (inactive); in [5], 93.4% (inactive); in [6] (setting [16]), 87.4%; in assay [6] (setting [17]), 93.4%. The viability in assay [12] was 89.6% (inactive); in assay [13], 98.1% (inactive). Further, the Her2 level in [2] was 126% (inactive). In addition, in assay [6] (H69AR cells + 2 uM doxorubicin), the differential viability (reversal) was 5.94% (inactive). In addition, the inhibition in [7] was -3.2% (inactive); in [8], 2.67% (inactive); in assay [14] it was -0.58% (inactive). In addition, the growth inhibition was -17.9% (inactive) in assay [9] and -25.1% (inactive) in assay [10]. Moreover, in [11], the viability increase was -0.28% (inactive). Also, the RAM network inhibition in [15] is 0.27% (inactive).
For the molecule `O=C(NCC1CCCO1)C1CCN(S(=O)(=O)c2cccc3cccnc23)CC1` (stereo not drawn), the viability was 102% in assay [1]; 102% (inactive) in assay [3]; 112% (inactive) in assay [4]; 101% (inactive) in [5]; 94% in [6] (setting [16]); 101% in assay [6] (setting [17]). The values for the viability in assay [12] and in assay [13] were 94.2% (inactive) and 93.7% (inactive), respectively. For the same molecule, the Her2 level in assay [2] is 93.5% (inactive). In addition, in assay [6] (H69AR cells + 2 uM doxorubicin), the differential viability (reversal) is 7.45% (inactive). In addition, the inhibition is -2.53% (inactive) in [7], -2.13% (inactive) in assay [8] and 1.76% (inactive) in assay [14]. Further, the growth inhibition is -2.44% (inactive) in assay [9] and 12% (inactive) in assay [10]. Further, in assay [11], the viability increase is -1.56% (inactive). Besides, in assay [15], the RAM network inhibition is 2.72% (inactive).
In the case of `Cc1ccccc1OCc1nnc2n1CC(C)S2` (stereo not drawn), the viability in [1] is 99%; in assay [3], 99% (inactive); in [4], 88.6% (inactive); in assay [5], 92.3% (inactive); in [6] (setting [16]), 90.9%; in [6] (setting [17]), 92.3%. The viability in [12] was 97.8% (inactive); in assay [13], 95.3% (inactive). The Her2 level in assay [2] is 95% (inactive). Moreover, the differential viability (reversal) in [6] (H69AR cells + 2 uM doxorubicin) was 1.37% (inactive). For the same molecule, the inhibition in [7] was -4.27% (inactive); in [8], -2% (inactive); in [14], 0.795% (inactive). For the same molecule, the growth inhibition was 3.34% (inactive) in assay [9] and 16.6% (inactive) in [10]. Besides, in [11], the viability increase is 0.12% (inactive). Further, the RAM network inhibition in assay [15] is -0.06% (inactive).
As to `CCCS(=O)(=O)N1CCN(C(=O)c2cccnc2)CC1`, the viability is 97% in [1]; 97% (inactive) in [3]; 93.1% (inactive) in assay [4]; 106% (inactive) in assay [5]; 101% in assay [6] (setting [16]); 106% in [6] (setting [17]). For the same molecule, the viability in assay [12] is 101% (inactive); in assay [13] it was 95.2% (inactive). In [2], the Her2 level is 98.5% (inactive). For the same molecule, in assay [6] (H69AR cells + 2 uM doxorubicin), the differential viability (reversal) is 5.65% (inactive). The inhibition in assay [7] is -0.26% (inactive); in assay [8], -3.77% (inactive); in [14], -0.345% (inactive). In addition, the growth inhibition in assay [9] is -8.47% (inactive); in assay [10] it was -15.8% (inactive). For the same molecule, the viability increase in assay [11] is 1.08% (inactive). For the same molecule, in assay [15], the RAM network inhibition was 0.42% (inactive).
As to `O=C(c1ccc(CSCc2ccccc2F)o1)N1CCN(c2ccc(N3CCOCC3)nn2)CC1`, the viability was 84.5% in [1]; 84.5% (inactive) in assay [3]; 54.7% (inactive) in [4]; 79.7% (inactive) in [5]; 85% in [6] (setting [16]); 79.7% in [6] (setting [17]). For the same molecule, the viability is 83.6% (inactive) in [12] and 89.7% (inactive) in assay [13]. The Her2 level in [2] is 76% (inactive). The differential viability (reversal) in assay [6] (H69AR cells + 2 uM doxorubicin) was -5.4% (inactive). Further, the inhibition is 0.9% (inactive) in assay [7], -0.17% (inactive) in assay [8] and 1.54% (inactive) in assay [14]. Also, the growth inhibition in [9] is 1.75% (inactive); in [10] it was 17.4% (inactive). Further, the viability increase in assay [11] is -4.06% (inactive). Besides, the RAM network inhibition in assay [15] is 2.93% (inactive).
In the case of `CN(C)CCCNC(=O)CCC1CCCCC1`, the viability is 93% in assay [1]; 93% (inactive) in [3]; 101% (inactive) in assay [4]; 94% (inactive) in assay [5]; 84.9% in [6] (setting [16]); 94% in [6] (setting [17]). Moreover, the viability in assay [12] is 99.5% (inactive); in assay [13], 107% (inactive). Besides, in assay [2], the Her2 level is 78% (inactive). In [6] (H69AR cells + 2 uM doxorubicin), the differential viability (reversal) was 9.09% (inactive). The figures for the inhibition in [7], in assay [8] and in assay [14] were -7.16% (inactive), 1.17% (inactive) and 0.2% (inactive), respectively. In addition, the growth inhibition was -1.1% (inactive) in [9] and -3.73% (inactive) in assay [10]. In addition, in assay [11], the viability increase was 0.26% (inactive). Besides, the RAM network inhibition in assay [15] is 6.01% (inactive).
For `CN1CCN(Cc2nc3c(c(=O)[nH]c(=O)n3C)n2CCc2ccccc2)CC1`, the viability was 82% in [1]; 82% (inactive) in assay [3]; 91.2% (inactive) in [4]; 93% (inactive) in [5]; 97.2% in assay [6] (setting [16]); 93% in assay [6] (setting [17]). Besides, the viability was 92% (inactive) in [12] and 93.5% (inactive) in [13]. The Her2 level in assay [2] was 96% (inactive). Further, the differential viability (reversal) in assay [6] (H69AR cells + 2 uM doxorubicin) was -4.29% (inactive). Moreover, the results for the inhibition in assay [7], in assay [8] and in [14] were -6% (inactive), -5% (inactive) and 0.565% (inactive), respectively. The growth inhibition is -4.41% (inactive) in assay [9] and 1.98% (inactive) in [10]. Moreover, the viability increase in assay [11] was -4.22% (inactive). Besides, the RAM network inhibition in assay [15] was 1.56% (inactive).
Turning to `Cc1ccc(C)c(NC(=O)CSc2nnc(-c3ccccc3)o2)c1`, the viability was 89.5% in [1]; 89.5% (inactive) in assay [3]; 111% (inactive) in assay [4]; 89.6% (inactive) in [5]; 80.1% in assay [6] (setting [16]); 89.6% in [6] (setting [17]). For the same molecule, the viability is 95.9% (inactive) in assay [12] and 97.2% (inactive) in assay [13]. The Her2 level in [2] is 104% (inactive). Moreover, the differential viability (reversal) in assay [6] (H69AR cells + 2 uM doxorubicin) is 9.51% (inactive). In addition, the inhibition in [7] was -6.4% (inactive); in assay [8], -4.5% (inactive); in assay [14], 0.49% (inactive). In addition, the growth inhibition in assay [9] is -4.45% (inactive); in [10] it was -0.695% (inactive). Also, in assay [11], the viability increase is 1.83% (inactive). Besides, in [15], the RAM network inhibition was 1.79% (inactive).
As for `NC(=O)CSc1cn(CCNC(=O)c2cccs2)c2ccccc12`, the viability in assay [1] is 99.5%; in [3], 99.5% (inactive); in assay [4], 99.4% (inactive); in assay [5], 93.4% (inactive); in [6] (setting [16]), 91.9%; in [6] (setting [17]) it was 93.4%. In addition, the viability was 107% (inactive) in [12] and 94.8% (inactive) in [13]. Also, in [2], the Her2 level was 92.5% (inactive). The differential viability (reversal) in assay [6] (H69AR cells + 2 uM doxorubicin) is 1.49% (inactive). In addition, the inhibition in assay [7] is -4% (inactive); in assay [8] it was -2.83% (inactive); in assay [14] it was 1.34% (inactive). Further, the growth inhibition is -14.1% (inactive) in [9] and -28% (inactive) in assay [10]. The viability increase in assay [11] is -0.44% (inactive). Also, the RAM network inhibition in [15] was 5.84% (inactive).
